# About 79,000 compounds went through this panel and 15% of them were active in at least one assay; those are over-represented in the sample as a whole. Unmarked numbers belong to inactive results. Calls of active or inactive are those of the source. Rule as the data show it: active = growth inhibition above about 70%; inactive = the rest.
# Tests used:
# [1] = NCI Yeast Anticancer Drug Screen. Data for the rad50 strain (AID 155);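 also: 0% = growth of vehicle-only cultures of the same strain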; conditions: S. cerevisiae rad50 strain growth inhibition, stronger effect = higher value
# Method in brief: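 Yeast carrying a defined DNA repair defect were exposed to test compounds, and growth was compared with vehicle-treated controls to give percent inhibition.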
# [2] = NCI Yeast Anticancer Drug Screen. Data for the mec2-1 strain (AID 157); conditions: S. cerevisiae mec2-1 strain, stronger effect = higher value
# Method in brief: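 Readout is yeast growth inhibition, normalised to vehicle-treated controls, in the mec2-1 strain exposed to compound.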
# [3] = NCI Yeast Anticancer Drug Screen. Data for the sgs1 mgt1 strain (AID 161);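 also: 0% = growth of cultures given vehicle only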; conditions: S. cerevisiae sgs1 mgt1 strain, stronger effect = higher value
# Method in brief: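 This yeast growth screen uses a strain with defined DNA-repair lesions; compound-treated growth is compared with vehicle-treated growth.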
# [4] = NCI Yeast Anticancer Drug Screen. Data for the cln2 rad14 strain (AID 165);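 also: 0% = growth equal to vehicle treated cultures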; conditions: S. cerevisiae cln2 rad14 strain, stronger effect = higher value
# Method in brief: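 Relative to vehicle controls, growth inhibition of compound-treated cln2 rad14 yeast was recorded.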
# [5] = NCI Yeast Anticancer Drug Screen. Data for the bub3 strain (AID 167); conditions: S. cerevisiae bub3 mutant strain, stronger effect = higher value
# Method in brief: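 Compounds were applied to a genetically altered yeast strain carrying a cell-cycle control defect. Growth inhibition was scored against vehicle-treated controls.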
# [6] = NCI Yeast Anticancer Drug Screen. Data for the mlh1 rad18 strain (AID 175); conditions: S. cerevisiae mlh1 rad18 strain growth inhibition, stronger effect = higher value
# Method in brief: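 Test agents were incubated with a yeast strain of defined genotype (DNA damage repair defect). Inhibition of growth was derived by comparison with vehicle-exposed cultures.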
# [7] = at 5.0 µM (retest, dose inferred, filed as 0.5)
# [8] = at 50.0 µM (retest, dose inferred, filed as 5.0)
Compound,"growth inhibition [1, 7]","growth inhibition [1, 8]",growth inhibition ([1]; at 50.0 µM),"growth inhibition [2, 7]","growth inhibition [2, 8]",growth inhibition ([2]; at 50.0 µM),"growth inhibition [3, 7]","growth inhibition [3, 8]",growth inhibition ([3]; at 50.0 µM),"growth inhibition [4, 7]","growth inhibition [4, 8]",growth inhibition ([4]; at 50.0 µM),"growth inhibition [5, 7]","growth inhibition [5, 8]",growth inhibition ([5]; at 50.0 µM),"growth inhibition [6, 7]","growth inhibition [6, 8]",growth inhibition ([6]; at 50.0 µM)
COc1cccc2c1C(=O)c1c(O)c3c(c(O)c1C2=O)CC(O)(C(C)=O)CC3OC1CC(N/C(C)=C/C(C)=O)C(O)C(C)O1 (stereo not given),91% (active),95% (active),88.5% (active),65%,98% (active),90% (active),45%,98% (active),88.9% (active),60%,98% (active),88.4% (active),69%,98% (active),85.8% (active),79% (active),97% (active),88.4% (active)
N#C/C(=C\NC(=S)Nc1cc(Cl)ccc1Cl)c1nc2ccccc2s1,21%,25%,34.2%,7%,21%,15.1%,2%,4%,10.1%,20%,29%,39.6%,7%,19%,37.4%,21%,12%,27.1%
CCCCCCCC[N+](C)(CCCCCCCC)CCCCCCCC,51%,95% (active),90.5% (active),47%,91% (active),92.2% (active),98% (active),97% (active),93% (active),71% (active),98% (active),91.7% (active),96% (active),96% (active),91.7% (active),41%,98% (active),91.2% (active)
COc1cc(F)ccn1,2%,0%,-4.75%,5%,4%,-11.4%,2%,2%,-12.5%,1%,4%,12.8%,-2%,-4%,46%,-4%,-3%,-18.2%
O/N=C(/CCc1ccccc1)c1ccccc1,7%,84% (active),97.1% (active),2%,70% (active),97% (active),5%,76% (active),97.2% (active),-2%,56%,93.2% (active),-2%,71% (active),95.7% (active),2%,71% (active),97.2% (active)
O=C(O)C(Cc1cc(I)c(O)c(I)c1)C1CCCCC1 (stereo not given),12%,99% (active),99.2% (active),8%,99% (active),99.2% (active),3%,97% (active),99.3% (active),7%,99% (active),99% (active),-11%,99% (active),99.3% (active),6%,99% (active),98.8% (active)
N=C(N)c1ccc(Nc2ccc(C(=N)N)cc2)cc1,20%,5%,91.2% (active),30%,-7%,86.3% (active),19%,9%,90% (active),1%,14%,72.2% (active),21%,56%,97.8% (active),14%,39%,91% (active)
CC(C)[CH2][Ge]([Cl])([Cl])[Cl],1%,-8%,98.5% (active),2%,-2%,98.8% (active),3%,-15%,98.7% (active),-2%,-14%,98.5% (active),3%,-3%,99% (active),1%,1%,99% (active)
NC(=Nc1ccccc1)SCc1ccc([N+](=O)[O-])cc1,47%,67%,30.2%,51%,78% (active),43%,13%,71% (active),57.2%,52%,76% (active),16.8%,29%,76% (active),70.5% (active),43%,70% (active),19.4%
N=C1C(=O)c2ccccc2-c2ccccc21,-93%,97% (active),96.3% (active),-25%,99% (active),96.3% (active),-35%,98% (active),97.3% (active),-75%,98% (active),91.3% (active),-20%,97% (active),97% (active),-86%,97% (active),95.7% (active)
O=C(Nc1ccccc1[N+](=O)[O-])/C(=N/Nc1cccc(Cl)c1)c1c(O)c2ccccc2oc1=O,29%,29%,87.1% (active),36%,36%,79.5% (active),35%,35%,89.5% (active),11%,11%,43.2%,27%,27%,78.8% (active),44%,44%,70% (active)
O=C(Nn1c(=O)c(=O)oc2ccccc21)C(F)(F)F,0%,90% (active),94.7% (active),1%,87% (active),69.4%,17%,88% (active),81.2% (active),3%,93% (active),94.2% (active),9%,95% (active),90.9% (active),26%,97% (active),97.4% (active)
Nc1ccc(Cl)c2c1C(=O)c1ccccc1C2=O,40%,19%,98.8% (active),13%,7%,56.8%,0%,41%,89.2% (active),-4%,3%,46.6%,0%,30%,34.1%,13%,12%,89.3% (active)
Cc1cc(N=[N+]=[N-])c2cc(C3CCCCC3)ccc2n1,12%,99% (active),96.5% (active),8%,98% (active),78.8% (active),7%,99% (active),97.8% (active),8%,69%,90.3% (active),0%,96% (active),90.9% (active),-2%,99% (active),96.8% (active)
CC(NNC(=S)N1CCCC1)c1ccc2ccccc2n1 (stereo not given),24%,96% (active),98% (active),6%,96% (active),98.2% (active),22%,96% (active),98% (active),4%,95% (active),97% (active),7%,97% (active),98.2% (active),15%,98% (active),96.4% (active)
Clc1ccc(Cc2nc3ccccc3s2)c(Cl)c1,39%,98% (active),90.8% (active),36%,99% (active),93.3% (active),43%,99% (active),94.1% (active),34%,89% (active),91.5% (active),43%,98% (active),92.5% (active),57%,99% (active),92.5% (active)
COc1ccc(-c2cc(-c3ccc(OC)cc3OC)[n+](C)c(-c3ccc(OC)cc3OC)c2)cc1,97% (active),98% (active),90% (active),98% (active),99% (active),93% (active),98% (active),99% (active),86.2% (active),97% (active),98% (active),88.2% (active),98% (active),99% (active),81.8% (active),97% (active),99% (active),93% (active)
CC(CN(C)C)C(/C=C/c1ccc(F)cc1)=N\Nc1ccccc1 (stereo not given),-8%,51%,30.1%,-11%,1%,12.6%,-15%,13%,42.6%,5%,46%,3.65%,-1%,39%,15.9%,0%,29%,75.7% (active)
Cc1ccc(NN(C)c2ccc(C)cc2)cc1,-4%,2%,34.3%,-1%,-8%,16.1%,-4%,-10%,-11.4%,5%,-4%,13.4%,9%,18%,27.6%,-3%,1%,3.1%
CCCCCCCCCCCCNCc1ccc(O)c(OC)c1,95% (active),97% (active),97.3% (active),97% (active),98% (active),97.4% (active),99% (active),97% (active),44.1%,93% (active),97% (active),95.7% (active),96% (active),97% (active),97.8% (active),98% (active),97% (active),97.5% (active)

# Source: PubChem BioAssay (NCI)
